Test results from PubChem BioAssay AID492972 (The Scripps Research Institute Molecular Screening Center, 2010).
Among all 340,000 compounds or so, about 930 (0.27%) were called active.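 The calls were made as follows: active = inhibition above the screen-wide average of all tested compounds plus 3 SD (cut at about 25% in these data); inactive = the rest.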 What follows is part of a selection rich in actives, with near analogues and random picks from the rest.

The compounds below were run against Platelet-activating factor acetylhydrolase IB subunit alpha1 (Homo sapiens) (UniProt Q15102) (assay: PAFAH1B3 enzyme inhibitors, primary screen, biochemical, fluorescence polarization, human (AID 492972;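 also: 0% = enzyme with DMSO only and 100% = wells lacking PAFAH1B3 protein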)). Details: recombinant PAFAH1B3, FP-rhodamine probe, at 3.39 µM, hits give high values.
Platelet-activating factor acetylhydrolase IB subunit alpha1 (Homo sapiens), sequence (Q15102 whole entry, looked up): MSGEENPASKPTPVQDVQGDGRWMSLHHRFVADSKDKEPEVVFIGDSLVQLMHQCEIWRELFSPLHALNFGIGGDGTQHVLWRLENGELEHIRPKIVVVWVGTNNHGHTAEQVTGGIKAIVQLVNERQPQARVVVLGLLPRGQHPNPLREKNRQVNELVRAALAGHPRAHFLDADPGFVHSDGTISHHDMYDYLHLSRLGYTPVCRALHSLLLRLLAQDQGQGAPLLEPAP
`Cc1nc(NC(CC(C)C)C(=O)O)c2nc(C)oc2n1` (stereo not given) was tested, and the inhibition was 7.36% (inactive). In the case of `CN(C)C(=O)CCc1ccc2c3c([nH]c2c1)[C@]1(C)[C@@H](C(=O)N2CCOCC2)C[C@H](CC(=O)NCCc2ccccn2)C(=O)N1CC3`, the inhibition is reported as 12.3% (inactive). In the case of `COc1ccc(N2CCN(C3CCCCC3NS(=O)(=O)c3ccccc3)CC2)cc1` (stereo not given), the inhibition is reported as 7.46% (inactive). With `Fc1c(F)c(C(F)(F)F)c(F)c(F)c1N1CCN(c2ccc3nnc(C(F)(F)F)n3n2)CC1` the inhibition was 6.38% (inactive). `Cc1ccc(C)c2[nH]c(=O)c(CCNC(=O)CC(C)C)cc12` was tested, and the inhibition was 13.2% (inactive). With `Cc1ccc(N=C2NC(=O)/C(=C/C=C/c3ccco3)S2)cc1C` the inhibition was -1.25% (inactive). For `CCCc1nc(N)nc2c1C(=O)CC(C)(C)C2`, the inhibition was 3.91% (inactive). For `O=Cc1cn(-c2ccccc2)nc1-c1ccccn1`, the inhibition was 0.88% (inactive). `Cc1ccc(S(=O)(=O)NNC(=O)Nc2cccc3ccccc23)cc1` was tested, and the inhibition was 3.24% (inactive). With `COc1ccc(C2=Nn3c(nnc3-c3ccccc3OC)SC2)cc1OC1CCCC1` the inhibition was 38.3% (active). `COc1nc(Oc2ccc(=O)n(C)n2)nc(N(C)C)n1` was tested, and the inhibition was 4.35% (inactive). With `COC(=O)CNC(=O)C(CCSC)NC(C)=O` (stereo not given) the inhibition was -4.04% (inactive). For `CC(C)c1ccc(-c2nn[nH]n2)cc1`, the inhibition was 5.47% (inactive). `COC(=O)CCSc1cc([N+](=O)[O-])cc2c1c(C1OCCS1)nn2-c1ccccc1` (stereo not given) was tested, and the inhibition was -0.28% (inactive). With `Cc1cc(NC(=O)CCC(=O)N(CC(=O)NCC2CCCO2)c2ccccc2)no1` (stereo not given) the inhibition was -3.62% (inactive). In the case of `CCN(CC(=O)Nc1c(F)cccc1F)C(=O)c1cnc(C)cn1`, the inhibition is reported as -0.64% (inactive). For `Cc1ccc(-c2noc(CNC(=O)c3ccoc3C)n2)cc1`, the inhibition was 7.91% (inactive). For `O=C(CN1C(=O)NC2(CCCCCC2)C1=O)Nc1ccc([N+](=O)[O-])cc1`, the inhibition was 7% (inactive). For `CCNS(=O)(=O)c1ccc(CCC(=O)N2CCN(c3cc(Cl)ccc3C)CC2)cc1`, the inhibition was 8.42% (inactive). `CC(c1ccco1)N(C(=O)COc1ccccc1[N+](=O)[O-])c1ccccn1` (stereo not given) was tested, and the inhibition was 10.8% (inactive). `Cc1ccc(C)c(S(=O)(=O)N2CCN(C(=O)Nc3ccccc3)CC2)c1` was tested, and the inhibition was 3.11% (inactive). `CC(C)c1ccc(S(=O)(=O)N2CCN(C(=O)CN3C(=O)NC(C)(c4ccccc4)C3=O)CC2)cc1` (stereo not given) was tested, and the inhibition was 5.24% (inactive). In the case of `CC(=O)OC1CCC2(C)C(=CCC3C4CC(=O)N(O)C(=O)C4(C)CCC32)C1` (stereo not given), the inhibition is reported as 1.29% (inactive). In the case of `O=C1CSC(=S)N1/N=C/c1ccc(O)c([N+](=O)[O-])c1`, the inhibition is reported as 31.7% (active). In the case of `O=C(O)c1ccc(OCC2CCCO2)cc1` (stereo not given), the inhibition is reported as 10.9% (inactive). For `Cc1cccc(N=C2NC(=O)/C(=C/c3cn(C)c4ccccc34)S2)c1`, the inhibition was 31.3% (active). For `S=C(NCCCc1ccccc1)Nc1ccc(Br)cc1`, the inhibition was 7.28% (inactive). For `O=C(NCc1ccccc1)C(c1cccnc1)N(C(=O)c1csnn1)c1ccc(F)cc1` (stereo not given), the inhibition was 4.83% (inactive). For `O=C(/C=C(O)/C=C/c1ccc(O)cc1)/C=C/c1ccc(O)cc1`, the inhibition was 36.6% (active). In the case of `CCc1ccc(OCC(=O)NCC(c2ccc(Cl)cc2)N2CCCCC2)cc1` (stereo not given), the inhibition is reported as 1.46% (inactive). For `COC(=O)C1=C[C@@H](C(=O)OC)[C@@H]2C3=C(C(=O)[C@]2(C)NC(=O)c2ccccc2)[C@H](C)n2c(=O)n(C)c(=O)n2[C@@H]3C1`, the inhibition was 4.02% (inactive). For `CN1C(c2ccc(F)cc2)=CS/C1=C(/C#N)c1nnc2n1-c1ccccc1SC2`, the inhibition was 25.7% (active). With `CCOC(=O)C1=C(CN2CCc3ccccc32)NC(=O)NC1c1cc(C)ccc1C` (stereo not given) the inhibition was 0.4% (inactive). For `CCOC(=O)C1=C(C)c2ccccc2OC1(C)C(=O)OCC` (stereo not given), the inhibition was 2.09% (inactive). For `CCN(CC)CCCC(C)n1c2nc(=O)[nH]c(=O)c-2nc2cc(Cl)ccc21` (stereo not given), the inhibition was 57.6% (active). In the case of `COc1ccccc1-c1nnc2n1N=C(c1ccc(OC(F)F)c(OCC3CC3)c1)CS2`, the inhibition is reported as -0.82% (inactive). For `CCCC1OC23CCCCC2C(C#N)(C#N)C1(C#N)C(=N)O3` (stereo not given), the inhibition was 27.8% (active). With `CCCCCNC(=O)C1c2ccccc2Oc2ccccc21` the inhibition was -4.51% (inactive). For `Cn1ncc2c(N3CCCCC3)nc(NCCCO)nc21`, the inhibition was 8.53% (inactive). With `OC(c1ccccc1)C(CN1CCOCC1)c1ccccc1` (stereo not given) the inhibition was 0.69% (inactive). `O=C(O)/C=C/c1ccc(OCCCF)cc1` was tested, and the inhibition was 9.5% (inactive). In the case of `CC(=O)c1c(C)[nH]c(C(=O)N2CCN(S(=O)(=O)c3ccc(F)c(F)c3)CC2)c1C`, the inhibition is reported as 0.06% (inactive). `OCCNc1nc2ccccc2n1-c1ncnc2sc3c(c12)CCC3` was tested, and the inhibition was 10.6% (inactive). In the case of `N#CC(Cc1cc2ccccc2n1S(=O)(=O)c1ccccc1)OCc1ccccc1` (stereo not given), the inhibition is reported as 4.5% (inactive). In the case of `COc1cccc(/C=C/C(=O)OCC(=O)N2CCN(c3ccccc3)CC2)c1`, the inhibition is reported as -3.05% (inactive). In the case of `COc1ccc(C(=O)COC(=O)c2ccc([N+](=O)[O-])s2)cc1OC`, the inhibition is reported as 33.9% (active). With `COc1ccc(C(=O)NC(=S)N2CCCCC2c2cccnc2)cc1OC` (stereo not given) the inhibition was -1.07% (inactive). For `Cc1cc(OCCN2CCCC2)cc(C(C)C)c1`, the inhibition was 3.65% (inactive). With `O=C(Oc1cccc(N2C(=O)C3C4c5ccccc5C(c5ccccc54)C3C2=O)c1)c1ccco1` (stereo not given) the inhibition was 12.6% (inactive). In the case of `CCOC(=O)c1ccc(-c2ccc(C(=O)Nc3cccnc3)o2)cc1`, the inhibition is reported as -6.74% (inactive). In the case of `Cc1c2cnn(CC(=O)NCc3ccccn3)c(=O)c2c(C)n1Cc1ccc(Cl)cc1`, the inhibition is reported as 0.23% (inactive). With `c1ccc(-c2c[nH]c(-c3ccccc3)c2)cc1` the inhibition was 3.23% (inactive). For `CC(C)c1ccc(NC(=O)[C@@H](NC(=O)N2CC(=O)Nc3ccccc32)C(C)C)cc1`, the inhibition was 6.6% (inactive). `CCC(C)C(NC(=O)C1CCC(=O)N1C(=O)OCc1ccccc1)C(=O)NC(C(=O)N1CCCC1C(N)=O)C(C)CC` (stereo not given) was tested, and the inhibition was -7.74% (inactive). For `CN(C)CCCCCN(C)Cc1cc2ccccc2o1`, the inhibition was 3.58% (inactive). With `COC(=O)c1ccccc1NC(=O)CSc1n[nH]c(-c2ccncc2)n1` the inhibition was -3.63% (inactive). For `O=C(Cn1nc([N+](=O)[O-])nc1Br)NC1CCCCC1`, the inhibition was 11% (inactive). In the case of `COc1cccc2c1C(=O)c1c(O)c3c(c(O)c1C2=O)CC(O)(C(C)=NNC(=O)c1ccc(Cl)c(Cl)c1)CC3OC1CC(N)C(O)C(C)O1` (stereo not given), the inhibition is reported as 44.5% (active). `CCOC(=O)CC(NC(=O)C1c2ccccc2Oc2ccccc21)c1ccc(C)cc1` (stereo not given) was tested, and the inhibition was 6.13% (inactive). `O=C(NCCc1ccccc1)Oc1ccc(Cl)cc1` was tested, and the inhibition was 2.38% (inactive). `O=C(O)c1ccc(Cn2cnc3c(=S)nc[nH]c32)cc1` was tested, and the inhibition was -3% (inactive). For `O=C(NN=C1CCC(=NNC(=O)c2cccnc2)CC1)c1cccnc1`, the inhibition was 8.42% (inactive). `COC(=O)C1=C(C)NC2=C(C(=O)c3ccccc32)C1c1ccc(-c2ccc(C(=O)O)cc2)o1` (stereo not given) was tested, and the inhibition was 46.5% (active). For `Cc1ccc(F)cc1NC(=O)Cc1nn(C)c(=O)c2ccccc12`, the inhibition was -8.34% (inactive). `COc1cc(CNCCN(C)C)ccc1OCc1c(F)cccc1Cl` was tested, and the inhibition was 7.89% (inactive). `Cn1cccc1/C=N/NC(=O)c1ccc(OC(F)(F)C(F)F)cc1` was tested, and the inhibition was 4.01% (inactive). For `Cc1ccc(C)c(NC(=O)NNC(=O)c2ccc3ccccc3c2O)c1`, the inhibition was 39.8% (active). `O=C(Nc1ccc2ccccc2c1)Nc1ccc2snnc2c1` was tested, and the inhibition was -10.5% (inactive). With `N#Cc1ccc(S(=O)(=O)NCC(=O)OCC(=O)NCCc2ccccc2)cc1` the inhibition was -8.29% (inactive). For `COc1ccc(C(=O)C(C)OC(=O)c2cccc(S(=O)(=O)Nc3c(C)n(C)n(-c4ccccc4)c3=O)c2)cc1` (stereo not given), the inhibition was 10% (inactive). With `O=C(Nc1nc(-c2ccco2)c(-c2ccco2)s1)c1ccco1` the inhibition was 15.7% (inactive). `CC/C(=N\NC(=O)c1c(C)nc2ccccn12)c1ccc(Cl)cc1` was tested, and the inhibition was 2.04% (inactive). For `Cc1cccnc1CCNC(=O)C1CCC(=O)N(Cc2cccc(F)c2)C1` (stereo not given), the inhibition was 2.19% (inactive). In the case of `O=C1Nc2ccc([N+](=O)[O-])cc2C1=Nc1cccc(CO)c1`, the inhibition is reported as 31.8% (active). In the case of `CCOc1ccc(S(=O)(=O)n2ccnc2)c2ccccc12`, the inhibition is reported as 4.28% (inactive). With `COc1cc2c(C(=O)N(C)c3cc(Cl)ccc3OC)cn(C)c(=O)c2cc1OC` the inhibition was 6.3% (inactive). For `CN1CCN(C(=O)c2cnn(-c3ccccc3)c2NC(=O)c2ccc([N+](=O)[O-])cc2)CC1`, the inhibition was 6.79% (inactive). `COc1ccc([N+](=O)[O-])cc1NCC(=O)c1ccc(C)cc1` was tested, and the inhibition was 8.91% (inactive). With `CN1CCN(/N=C2/C(=O)Nc3ccc([N+](=O)[O-])cc32)CC1` the inhibition was 1.85% (inactive). For `O=C(COC(=O)c1cccnc1Cl)NC12CC3CC(CC(C3)C1)C2`, the inhibition was 16.2% (inactive). For `C[n+]1cccc(C(=O)O)c1`, the inhibition was 4.85% (inactive). With `C=C1c2c(Cl)ccc(O)c2C(O)=C2C(=O)[C@]3(O)C(O)=C(C(N)=O)C(=O)[C@@H](N(C)C)[C@@H]3[C@@H](O)C12` (stereo not given in full) the inhibition was 32.6% (active). `CCCCNC(=O)N(O)C1N(/N=C/c2ccc(N(C)C)cc2)C(=S)SC1(C)C` (stereo not given) was tested, and the inhibition was 40.5% (active). With `Cc1ccc(NC(=O)COc2ccc(/C=N\NC(=O)c3cccnc3)cc2)cc1C` the inhibition was -9.46% (inactive). `O=P(c1ccc2c(c1)OCCO2)(N1CCOCC1)N1CCOCC1` was tested, and the inhibition was 6.13% (inactive). For `CC(=O)Nc1ccccc1OC(C)C(=O)N1CCC(C)CC1` (stereo not given), the inhibition was 1.25% (inactive). `COc1ccc(C(C)=O)cc1COC(=O)Cn1cnc2ccccc2c1=O` was tested, and the inhibition was 6.33% (inactive). `O=C(Nc1nnc(-c2ccccc2)o1)c1cccc(S(=O)(=O)N2CCOCC2)c1` was tested, and the inhibition was 4.84% (inactive). For `Cc1cc(C(=O)N/N=C/c2ccc(O)c([N+](=O)[O-])c2)c(C)n1-c1ccc(F)cc1`, the inhibition was 9.16% (inactive). In the case of `COc1cccc(C2CC(c3ccccc3)=NN2S(=O)(=O)c2ccccc2)c1OC` (stereo not given), the inhibition is reported as 0.58% (inactive).
